# Data from PubChem BioAssay (NCI).
# About 83,000 compounds went through this panel and 20% of them were active in at least one assay; those are over-represented in the sample as a whole.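 A percent growth of 40 corresponds to 60% growth inhibition; 0 means no net growth; -100 means all cells died. Active threshold: below 10.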 Values without a mark were called inactive. Calls of active or inactive are those of the source.
# Columns and labels:
# Experiment in all cases: NCI-60 one-dose screen, 48 h (100 = growth as untreated, 0 = no growth, -100 = all killed)
# Details in all cases: 10 µM unless noted
# HCT-15 colon = system: HCT-15 colon
# HT29 colon = system: HT29 colon
# SNB-75 CNS = system: SNB-75 CNS
# SNB-19 CNS = system: SNB-19 CNS
# U251 CNS = system: U251 CNS
# PC-3 prostate = system: PC-3 prostate
# SK-MEL-5 melanoma = system: SK-MEL-5 melanoma
# UACC-62 melanoma = system: UACC-62 melanoma
# LOX IMVI melanoma = system: LOX IMVI melanoma
# SK-MEL-28 melanoma = system: SK-MEL-28 melanoma
# SK-MEL-2 melanoma = system: SK-MEL-2 melanoma
# EKVX NSCLC = system: EKVX NSCLC
# SN12C renal = system: SN12C renal
# UO-31 renal = system: UO-31 renal
# TK-10 renal = system: TK-10 renal
# ACHN renal = system: ACHN renal
# CAKI-1 renal = system: CAKI-1 renal
# A498 renal = system: A498 renal
# CCRF-CEM leukemia = system: CCRF-CEM leukemia
# MOLT-4 leukemia = system: MOLT-4 leukemia
SMILES,growth (HCT-15 colon),growth (HT29 colon),growth (SNB-75 CNS),growth (SNB-19 CNS),growth (U251 CNS),growth (PC-3 prostate),growth (SK-MEL-5 melanoma),growth (UACC-62 melanoma),growth (LOX IMVI melanoma),growth (SK-MEL-28 melanoma),growth (SK-MEL-2 melanoma),growth (EKVX NSCLC),growth (SN12C renal),growth (UO-31 renal),growth (TK-10 renal),growth (ACHN renal),growth (CAKI-1 renal),growth (A498 renal),growth (CCRF-CEM leukemia),growth (MOLT-4 leukemia)
S=C(S)Oc1cccc2cccnc12,105%,98%,87%,107%,105%,84.7%,110%,96.4%,98.9%,109%,105%,115%,89.8%,62.2%,100%,96.2%,91.7%,105%,103%,83.6%
CCCCCCCC/C=C/CCCCCCCC1=NC(C)(C)CN1C(C)C,-45.1% (active),-51.3% (active),25.5%,46.4%,-76.1% (active),-74.4% (active),-86.3% (active),-60.5% (active),-81.2% (active),-82.8% (active),-63.9% (active),10.6%,16.8%,-17.4% (active),-14.8% (active),-78.3% (active),31.2%,65.7%,-43.4% (active),-63.2% (active)
CC(C)(C)c1ccc(C(=O)Nc2sc3cc(O)ccc3c2C(N)=O)cc1,43.9%,23.8%,95.9%,94.1%,77.5%,79.2%,96.6%,104%,23.3%,87.5%,114%,94.6%,78%,65.6%,133%,74.1%,77.3%,107%,50%,–
CCN(CC)CCNC(=O)C(F)(F)C(F)(F)C(F)(F)F,100%,115%,97.2%,116%,104%,96%,105%,107%,104%,115%,106%,102%,108%,89.9%,108%,101%,94.6%,102%,100%,109%
O=P(O)(O)C(O)(Cc1cccnc1)P(=O)(O)O,90.3%,106%,88%,107%,81.6%,95.9%,103%,99.2%,86.1%,103%,111%,103%,94%,84.6%,144%,100%,94.2%,119%,79.1%,–
C=C1C(=O)O[C@H]2[C@H]1CC/C(COC(=O)NCc1cn(C)c3ccccc13)=C\CC[C@@]1(C)O[C@@H]21,-45.8% (active),-62% (active),50%,54.2%,0.165% (active),8.71% (active),10.6%,-41% (active),-65% (active),-14.6% (active),-2.82% (active),29.6%,2.93% (active),-88.3% (active),-47.8% (active),-36.2% (active),-18.7% (active),63.4%,-13.3% (active),-15.4% (active)
COc1cc(C2CC(c3ccc(C)cc3)=NN2C=O)ccc1Oc1ccnc2cc(Cl)ccc12 (stereo not given),97.4%,92.3%,-36.1% (active),29.5%,7.3% (active),85.3%,97.1%,55.8%,76%,101%,6.3% (active),79.2%,75.7%,95.3%,54.5%,48.3%,69.7%,53.3%,82.8%,80.3%
CCOC(=O)c1cnc(SCC)nc1SC#N,63.3%,81.5%,93.1%,110%,89.2%,91.7%,126%,94.3%,83%,108%,96.1%,99.8%,95.7%,95.2%,84.3%,71.3%,-65.3% (active),106%,–,–
Cc1[nH]c2ccccc2c1C1=CC(=O)C=CC1=O,74.6%,105%,82.8%,93%,72.4%,79.3%,85.6%,75.9%,79.1%,104%,93.7%,107%,90.8%,59.5%,92.2%,58.7%,96.8%,121%,28.4%,–
CCN(CC)CCCC(C)Nc1ccnc2ccc(Oc3ccccc3)cc12 (stereo not given),49.6%,38.6%,73.2%,89.4%,63.5%,84.9%,-89% (active),31.7%,36.4%,-6.8% (active),112%,85.5%,79.1%,68.5%,93.5%,67.1%,79%,48.4%,72.5%,62.6%
Cc1ccc(OC2=C(C#N)C(=N)N3C(=NN2)Sc2c(C)ccc(C)c23)cc1,104%,116%,96.5%,118%,103%,82.4%,96.3%,98.7%,96.7%,106%,121%,91.5%,106%,82.7%,129%,99%,86%,94.9%,94.9%,89.1%
COc1cc(/C=N/NC(=O)Cn2c(-c3ccc(C)o3)nc3ccccc32)ccc1OCc1ccccc1,74.1%,87.2%,83.2%,79.6%,88.5%,63.1%,76.6%,77.8%,88.1%,99.1%,94.5%,75.2%,95.4%,61.8%,93.4%,85.4%,82.6%,78.5%,80.6%,50.2%
O=C1OCC2=C1C(c1ccccc1)c1cc3c(cc1N2CCO)OCO3 (stereo not given),24%,12.5%,31.4%,36%,20.3%,24.5%,-12.3% (active),28.9%,37%,50.5%,14.6%,35.4%,39%,43.9%,63.4%,36.5%,35.8%,6.06% (active),–,–
CCCCCCCCCCCC1=NC(C)(C)CN1C(C)C,11.8%,0.372% (active),52%,86.7%,37%,34.6%,-24.7% (active),-51.3% (active),34.6%,-54.7% (active),60.9%,57.5%,61%,38%,81.6%,61.6%,46.6%,76.7%,29.3%,–
Cc1csc(N/N=C/c2ccncc2)n1,103%,87.4%,105%,100%,83.5%,111%,100%,93.2%,100%,110%,97.7%,90.1%,97.8%,95%,91%,103%,99.5%,85.2%,–,–
